Data as given in PubChem BioAssay AID504882 (Broad Institute, 2011).
In all, about 1,200 compounds went through this assay and about 290 (24%) were called active. About 9% were inconclusive and are not listed. These entries were drawn from the full list. Entries with a potency or affinity are not part of this list. Values without a mark were called inactive. No rule for the calls is given here.

Test: cytotoxicity in EBV lymphoblastoid cells, dose response, cytotoxicity control, cell-based, plate reader, cherry-picks, set 2 (AID 504882);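 also: 0% = neutral control wells and -100% = positive control wells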
Conditions: EBV lymphoblastoid cells (LCL) viability; series mostly up to 19.5 µM; activity change, negative = cytotoxicity: at the top concentration

| SMILES | activity change, negative = cytotoxicity |
| --- | --- |
| Cn1c(-c2ccccc2)cnc1SCC(=O)N1CCCCC1 | -1.03% |
| COc1ccc([C@H]2N[C@]3(CCCN(Cc4ccco4)C3=O)[C@H]3C(=O)N(Cc4ccccc4)C(=O)[C@@H]23)cc1 | 8.48% |
| Cc1nn(-c2ccccc2)c(Cl)c1C(=O)N1CCN(c2ncnc3c2cnn3-c2ccccc2)CC1 | 8.3% |
| COc1ccc(/C=C2\N=C(C)OC2=O)cc1[N+](=O)[O-] | 15.4% |
| Cc1ccc(N2C(=O)c3ccccc3C2Nc2cccnc2)nc1 (centres undefined) | 8.83% |
| C=CCN=C1NN=C(c2cc(C)n(CCOC)c2C)CS1 | 7.41% |
| COc1ccc(-c2nc(CN3CCC(C(=O)N4CCOCC4)CC3)c(C)o2)cc1C | 17% |
| Cc1cc2ccccc2n1CCNC(=O)COc1ccc2ccccc2c1 | -7.24% |
| Cc1ccccc1C(=O)c1c[nH]c(C(=O)NCc2ccco2)c1 | 2.39% |
| O=C1c2ccccc2C(O)N1Cc1ccccc1 (centres undefined) | 14.5% |
| Nc1ncnc2c1c(-c1ccc(Oc3ccccc3)cc1)cn2C1CCCC1 | 50.1% [at 6.8 µM] |
| CN1CCN(C(=O)C2=C[C@@H](C(C)(C)C)C[C@@H](OCc3ccc(CO)cc3)O2)CC1 | 11.6% |
| COc1ccc(C(CNC(=O)Nc2ccccc2)N2CCN(C)CC2)cc1 (centres undefined) | 14.2% |
| CC1CN(c2cc(=O)n(-c3ccccc3)c(=O)[nH]2)CC(C)O1 (centres undefined) | 18.3% |
| N#CCCn1cc(C(=O)Nc2ccccn2)c(-c2ccccc2)n1 | 14.4% |
| O=C(Nc1ccccn1)NC1CCCCC1 | 7.78% |
| Cc1ccc(NC(=O)C(=O)Nc2ccccn2)cc1 | -5.99% |
| COc1ccc(OCC(=O)Nc2nccs2)cc1 | -3.7% |
| O=[N+]([O-])c1ccc(N2CCN(Cc3cccc([N+](=O)[O-])c3)CC2)cc1 | -8.09% |
| Cc1ccc(C2=C/C(=C\c3cccnc3)C(=O)O2)cc1 | 26.3% |
| CCOc1ccc(N(C(C)C(=O)N2CCCCCC2)S(C)(=O)=O)cc1 (centres undefined) | 16.9% |
| CN(C)c1cccc(C(=O)N/N=C/c2ccccc2F)c1 | -0.033% |
| Cn1ncc(Cl)c1C(=O)NC1CCCC1 | 8.05% |
| CCN(CC)c1ccc(NC(=O)c2cccc(F)c2)c(C)c1 | -4.81% |
| COCCn1c(SCC(=O)N2CCc3ccccc32)nc2c(c1=O)SC(C)C2 (centres undefined) | 4.03% |
| Cc1cc(C)n(C2CCCCC2OC(=O)c2ccccc2F)n1 (centres undefined) | 6.26% |
| O=C(c1ccc(Cl)cc1)N1CCN(CCOc2ccccc2)CC1 | -5.59% |

| SMILES | activity change, negative = cytotoxicity |
| --- | --- |
| CNC(=S)N1N=C(c2cccs2)CC1c1ccc(F)cc1 (centres undefined) | 6.47% |
| O=C1OCCC1Sc1nnc(-c2ccc(Cl)cc2Cl)o1 (centres undefined) | 3.95% |
| CCCC(=O)C1=C(O)C(C(=O)OC)C(C)(C)CC1=Nc1ccncc1 (centres undefined) | 0.978% |
| Cc1cc(C(=O)COC(=O)c2ccc[nH]c2=O)c(C)n1-c1ccccc1 | 7.68% |
| COc1ccc(S(=O)(=O)N2CCOCC2)cc1NC(=O)COC(=O)CCS(=O)(=O)c1ccc(C)cc1 | 18.5% |
| O=C(O)CCc1nc(-c2ccc(Cl)cc2)no1 | 12.6% |
| NC(=O)c1sc2nc3c(c(-c4cccs4)c2c1N)CCCCC3 | -24.2% |
| O=C1CC(c2cccs2)Cc2nc(NC(=O)C3CC3)ncc21 (centres undefined) | 7.29% |
| O=C(Nc1ccc(Br)cc1)C1CC(O)CN1C(=O)OCc1ccccc1 (centres undefined) | -0.795% |
| CC(CN1CCCCC1)OC(=O)c1ccc2c(c1)OCO2 (centres undefined) | 8.24% |
| COC(=O)C1=C(C(=O)c2ccccc2)C(c2ccccc2)n2nnnc2N1 (centres undefined) | 9.39% |
| Cc1ccc(NC(=O)/C=N/OCC(=O)NCc2ccccc2Cl)cc1 | 4.91% |
| Cc1cc(N)nc(=O)n1C1CC(O)C(CO)O1 (centres undefined) | 13.5% |
| CCOC(=O)/C=C(\C)Sc1cc(=O)oc2ccccc12 | 9.34% |
| CCCNC(=O)N1CCN(S(=O)(=O)c2ccc(C)c(C)c2)CC1 | 27.5% |
| COc1ccc(S(=O)(=O)N2CCCCCC2)cc1C(=O)OCc1cccc(OC)c1OC | -3.66% |
| Cc1ccc(-n2nc(C(=O)NCc3ccc(C)o3)c3c4ccccc4n(C)c3c2=O)cc1 | 3.13% |
| COc1ccc(OC)c(CCNC(=O)CCn2nc(C)c3c(C)n(-c4ccccc4)nc3c2=O)c1 | 17% |
| Cn1cc(CC(=O)NCCCN2CCCC2)c2ccccc21 | 8% |
| CCOC(=O)N1CCC(NC(=O)C2CCCN(Cc3nc(-c4cccc(Cl)c4)oc3C)C2)CC1 (centres undefined) | 20.2% |
| NC(=O)OCC(COC(N)=O)c1ccccc1 | 7.54% |
| O=C(CN1C(=O)c2ccccc2S1(=O)=O)c1ccccc1 | 15.8% |
| COc1ccc(-n2cnc3c(cnn3CCC#N)c2=N)cc1 | 16.5% |
| O=C(NC1CCCCC1)N1CCN(c2ccc([N+](=O)[O-])cc2)CC1 | -5.42% |
| COc1ccc(CCNC(=O)c2nnn(-c3ccc4c(c3)OCCO4)c2N)cc1OC | 10.3% |
| Cc1ccccc1-n1nc(C)c2cc(C(=O)NC3CC3)sc21 | 12.5% |
| CC1CCN(CCOc2ccc(C(=O)c3ccccc3)cc2)CC1 | 8.06% |
